A selection: hits, their analogues and other compounds. The true share with any hit is near 19%.
TDP1 cell CPT: DT40-hTDP1 cell growth loss with CPT; actives 12% (n = 420,000); AID 686979; chicken DT40 Tdp1-/-;hTDP1 cells + 20 nM CPT, ATP luminescence, 48 h; Potency, µM (series often up to 46.2 µM), for inactives: top-dose activity change, negative = growth inhibition, usual class: inhibitors; further: potency means the concentration at half of the fitted maximal effect; nearly all actives have a fitted effect of over 55% in size
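Chicken DT40 Tdp1-/- cells complemented with human TDP1, 400 cells/well, exposed to compounds plus 20 nM camptothecin for at least 48 h at 37 C; viability read as ATP content by CellTiter-Glo luminescence.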
HT1080 IDH1KD tx: toxicity to HT-1080 IDH1 knockdown cells (counter line); AID 686971; actives 2% (n = 360,000); HT-1080 IDH1 knockdown viability, ATP luminescence, 48 h; Potency, µM (titrated, usually from 46.1 µM), for the others: top-dose activity, negative = toxicity, usual class: cytotoxic;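 further: potency means the concentration at half of the fitted maximal effect; 0% = DMSO wells and -100% = cell-free medium wells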
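Cytotoxicity counter-line: IDH1KD HT-1080, 48 h, CellTiter-Glo. Curves classed by r2, magnitude and activity.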
IL-1B inflam inh: inhibitors of inflammasome signaling (IL-1 beta secretion). THP-1 LPS/ATP IL-1B secretion, AlphaLISA, 16 h; stronger effect = lower value. activity change, % at 57.5 µM. actives 4.7% (n = 360,000); in the data active means activity change below about -50%; inconclusive means mostly about -30% to -49%
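Secreted IL-1B measured by AlphaLISA bead assay after 16 h compound exposure of THP-1 cells; compounds (final up to 57.5 uM) added 1 h before LPS (250 ng/mL) and ATP (1.25 mM) stimulation; lower signal means less secretion.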
DT40 TDP1 no CPT: qHTS for Inhibitors of human tyrosyl-DNA phosphodiesterase 1 (TDP1): qHTS in cells in absence of CPT; DT40 Tdp1-/- hTDP1 cells, no CPT, ATP luminescence, 48 h; Potency, µM (titrated, usually from 46.2 µM), without a hit: at the highest dose activity change, negative = growth inhibition, hits mostly inhibitors; actives 15% (n = 420,000); AID 686978, 2013; further: potency means the concentration at half of the fitted maximal effect; nearly all actives have a fitted effect of over 55% in size
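Stably hTDP1-transfected Tdp1-null chicken DT40 cells were treated with library compounds minus camptothecin and grown for at least 48 hr at 37 °C, after which cellular ATP was quantified by luminescence.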
HT1080NT lethal: kills 2HG-producing HT-1080-NT fibrosarcoma cells. Potency, µM (top dose mostly 46.1 µM), without a hit: at the highest dose activity, negative = less viability, hits mostly cytotoxic. HT-1080-NT fibrosarcoma viability, CellTiter-Glo ATP luminescence, 48 h. actives 1.6% (n = 360,000);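 further: NT is the 2HG producing partner of a matched IDH1 knockdown line; potency means the concentration at half of the fitted maximal effect; 0% = DMSO-treated cells and -100% = media-only wells without cells; nearly all actives have a fitted effect of over 55% in size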
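750 cells/well, RPMI + 5% FBS; 2 h settle, compound pin-transfer, 48 h at 37 degrees C. CellTiter-Glo 10 min RT, luminescence. Normalized to DMSO and media-only wells.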
* hit, by the source's call. Unless noted, the call rests on the fitted dose curve; in most records, active means well fitted curve in the direction sought with a large enough effect; inconclusive means small, poorly fitted or top-dose-only effect, or another doubt; inactive means no such curve, though single readings can be large; an effect the other way counts as inactive or inconclusive. Unless noted, on the % scale 0 is the no-effect control and ±100 the full control effect.

`O=C(NCc1ccccc1)C(=O)NCC(c1cccs1)S(=O)(=O)c1cccs1` (configuration not stated) gave TDP1 cell CPT -26% and DT40 TDP1 no CPT -26%.
Screening C/C(=N\OC(=O)c1ccc(Cl)cc1)c1sc(-c2ccccc2)nc1C returned TDP1 cell CPT inconclusive, HT1080 IDH1KD tx 15%, IL-1B inflam inh -1, DT40 TDP1 no CPT inconclusive and HT1080NT lethal 3%.
`Cc1ccc(C(=O)NC(=S)Nc2ccc(N3CCOCC3)cc2)c(C)c1` gave TDP1 cell CPT -1%, HT1080 IDH1KD tx -3%, IL-1B inflam inh 2, DT40 TDP1 no CPT 23µM* and HT1080NT lethal -10%.
Screening O=C(COc1ccccc1F)Nc1ccc2nc(SCC(=O)N3CCc4ccccc43)sc2c1 returned TDP1 cell CPT 7.3µM* and DT40 TDP1 no CPT 5.2µM*.
Screening COc1ccc(NS(=O)(=O)c2cc(C)ccc2C)cc1 returned TDP1 cell CPT 21µM*, HT1080 IDH1KD tx inconclusive, IL-1B inflam inh 29, DT40 TDP1 no CPT 16µM* and HT1080NT lethal -25%.
For COc1ccc(C(=O)NC2=Nc3ccccc3N=C(C)C2c2ccccc2)cc1 (configuration not stated) the results were TDP1 cell CPT -18%, HT1080 IDH1KD tx -18%, IL-1B inflam inh 8, DT40 TDP1 no CPT inconclusive and HT1080NT lethal -23%.
CCc1ccc2c(c1)/C(=N/N(C)C(=S)NC)C(=O)N2 was read as TDP1 cell CPT -5%, HT1080 IDH1KD tx 0%, IL-1B inflam inh -27, DT40 TDP1 no CPT -18% and HT1080NT lethal -2%.
For N#C/C(=C(/O)COC(=O)CSc1ccc2ccccc2c1)c1nc2ccccc2[nH]1 the results were TDP1 cell CPT 5.2µM*, HT1080 IDH1KD tx 6%, IL-1B inflam inh -105*, DT40 TDP1 no CPT 2.9µM* and HT1080NT lethal -1%.
Screening CNC(=S)N/N=C/c1ccc(-c2cccc(C(=O)O)c2)o1 returned TDP1 cell CPT 9.2µM*, HT1080 IDH1KD tx inconclusive, IL-1B inflam inh 19, DT40 TDP1 no CPT 8.2µM* and HT1080NT lethal inconclusive.
Clc1ccc2c(SCC3CO3)c3ccccc3nc2c1 (configuration not stated) was read as TDP1 cell CPT 0.46µM*, HT1080 IDH1KD tx 18µM*, IL-1B inflam inh inconclusive, DT40 TDP1 no CPT 1.2µM* and HT1080NT lethal inconclusive.
For CC(C)(C)OC(=O)N1CCC(C(=O)Nc2ccc(C(=O)NCc3ccccc3)cc2)CC1 the results were TDP1 cell CPT 16µM*, HT1080 IDH1KD tx -7%, IL-1B inflam inh 14, DT40 TDP1 no CPT 15µM* and HT1080NT lethal -6%.
`COc1cc(OC)c(OC)cc1CN1CCCC(c2[nH]ncc2-c2cccc(C(F)(F)F)c2)C1` (configuration not stated) gave TDP1 cell CPT inconclusive and DT40 TDP1 no CPT 23µM*.
COc1ccccc1NC(=O)CSc1nc2[nH]ncc2c(=O)[nH]1 was read as TDP1 cell CPT -10%, HT1080 IDH1KD tx 2%, IL-1B inflam inh 22, DT40 TDP1 no CPT -7% and HT1080NT lethal 3%.
Cc1ccccc1NC(=O)CCN1CCN(C/C=C/c2ccccc2)CC1 was read as TDP1 cell CPT 21µM*, HT1080 IDH1KD tx -1%, IL-1B inflam inh inconclusive, DT40 TDP1 no CPT inconclusive and HT1080NT lethal -2%.
Screening CC(=O)c1ccc(Nc2nc(C(N)Cc3ccc(Cl)cc3)cs2)cc1 (configuration not stated) returned TDP1 cell CPT 18µM*, HT1080 IDH1KD tx inconclusive, IL-1B inflam inh -54*, DT40 TDP1 no CPT inconclusive and HT1080NT lethal 23µM*.
COc1ccc(/C=C/C(=O)NC(=S)N2CCN(c3ccccc3OC)CC2)cc1 was read as TDP1 cell CPT -15%, HT1080 IDH1KD tx -1%, IL-1B inflam inh 15, DT40 TDP1 no CPT -28% and HT1080NT lethal -1%.
COC(=O)c1ccccc1NC(=O)c1nn(C)c2c1COc1ccccc1-2 was read as TDP1 cell CPT -5% and DT40 TDP1 no CPT -2%.
`CSc1ccc(Nc2nn(-c3ccc(OC(F)(F)F)cc3)nc2C(C)=O)cc1` gave TDP1 cell CPT -7% and DT40 TDP1 no CPT -6%.
For CCN(CC)C(=O)c1cccc(-c2csc(C(C)(O)c3cccc(F)c3)n2)c1 (configuration not stated) the results were TDP1 cell CPT 18µM*, HT1080 IDH1KD tx inconclusive, IL-1B inflam inh -23, DT40 TDP1 no CPT 23µM* and HT1080NT lethal inconclusive.
Cc1ccc(-c2nc(N)sc2-c2ccc(C)cc2)cc1 was read as TDP1 cell CPT inconclusive, HT1080 IDH1KD tx inconclusive, IL-1B inflam inh -25, DT40 TDP1 no CPT 16µM* and HT1080NT lethal inconclusive.
For Clc1ccc(CN2CCc3nc(N4CCN(c5ccccn5)CC4)ncc3C2)cc1 the results were TDP1 cell CPT -20% and DT40 TDP1 no CPT -20%.
`CCCCn1nnnc1C1(C)CCC(=O)N1Cc1cccc(F)c1` (configuration not stated) gave TDP1 cell CPT -2%, HT1080 IDH1KD tx 21%, IL-1B inflam inh 31, DT40 TDP1 no CPT -3% and HT1080NT lethal 19%.
`Cc1nn(C(C)(C)C)c(OC(=O)c2ccco2)c1Sc1ccccc1` gave TDP1 cell CPT -8%, HT1080 IDH1KD tx 2%, IL-1B inflam inh -6, DT40 TDP1 no CPT inconclusive and HT1080NT lethal -3%.
NC(=O)C1=C[C@H](c2ccc(C(F)(F)F)cc2)C[C@H](OCc2ccc(CO)cc2)O1 was read as TDP1 cell CPT -25%, HT1080 IDH1KD tx 6%, IL-1B inflam inh -3, DT40 TDP1 no CPT inconclusive and HT1080NT lethal 3%.
Screening CCOC(=O)C1=C(Cc2ccc(OC)cc2)C(=O)c2ccccc2C1=O returned TDP1 cell CPT 4.6µM*, HT1080 IDH1KD tx 7.9µM*, IL-1B inflam inh -82*, DT40 TDP1 no CPT 8.2µM* and HT1080NT lethal 10µM*.
`CCN1C(C(=O)c2ccccc2)=C(OC(=O)C(C)C)c2ccccc2S1(=O)=O` gave TDP1 cell CPT 6.5µM* and DT40 TDP1 no CPT 5.2µM*.
For CCOC(=O)c1c(C)oc2nc(C)nc(Nc3ccc(C)c(Cl)c3)c12 the results were TDP1 cell CPT -15% and DT40 TDP1 no CPT -12%.
Screening CC[n+]1c(/C=C/c2c[nH]c3ccccc23)ccc2cc(C)ccc21 returned TDP1 cell CPT 1.2µM*, HT1080 IDH1KD tx 18µM*, IL-1B inflam inh -100*, DT40 TDP1 no CPT 1.2µM* and HT1080NT lethal 29µM*.
Screening COc1ccc(N2CCN(S(=O)(=O)c3ccc(OC)c(C(=O)N4CCCC4)c3)CC2)cc1 returned TDP1 cell CPT inconclusive, HT1080 IDH1KD tx 9%, IL-1B inflam inh 7, DT40 TDP1 no CPT inconclusive and HT1080NT lethal 9%.
